Assay outcomes deposited in PubChem BioAssay by National Center for Advancing Translational Sciences (NCATS).
The full list was thinned out, with hits kept by preference.
GBA activity = Glucocerebrosidase; purified enzyme, resorufin glucoside fluorescence (screen aimed at inhibitors), 20 min; 48,000 compounds, 1.1% hits; Potency, µM; in the data active = potency below about 15 µM; inconclusive = mostly about 16 µM to 33 µM;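 also: the screen sought inhibitors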
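Compounds titrated against 0.2 nM normal enzyme, 30 uM resorufin beta-D-glucopyranoside substrate, citrate/phosphate buffer with taurocholate and tween-20, pH 5.9. Reaction ran 20 min at room temperature; fluorescence (Ex 548/Em 600) gave AC50.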
Casp7 inh = qHTS Assay for Allosteric/Competitive Inhibitors of Caspase-7. 75,000 compounds, 0.02% hits. Potency, µM (titrated, usually from 57.5 µM), for inactives: at the highest dose activity change, negative = inhibition, actives largely listed as inhibitors. P55210. recombinant caspase-7, Ac-DEVD-AFC fluorescence rate; active = well fitted inhibition curve with a large enough effect in the main read-out, with a control signal flat, not every such curve was filed as active; inconclusive = small, poorly fitted or top-dose-only effect, or a change in a side signal; also: % of control where 0% means no effect
USP2a inh = qHTS Assay for Inhibitors of Ubiquitin-specific Protease USP2a | 60,000 compounds, 0.1% hits | Potency, µM (doses to about 38.3 µM), for inactives: top-dose activity change, negative = inhibition, usual class: inhibitors | AID 927, 2007 | Ubiquitin carboxyl-terminal hydrolase 2 (Homo sapiens), O75604 | USP2a enzymatic assay, qHTS inhibition; also: nearly all actives have a fitted effect of over 60% in size
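Inhibition is measured in a cell-free coupled assay with 20 nM USP2 core, 20 nM Ub-PLA2 and 20 uM NBD C6-HPC, 2.5 h incubation. Activity normalized to NEM control.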
Caspase-1 inhib = qHTS Assay for Allosteric/Competitive Inhibitors of Caspase-1; P29466; Caspase-1 enzyme, Ac-WEHD-AFC fluorogenic rate; Potency, µM (titrated, usually from 57.5 µM), inactives show top-dose activity change, negative = inhibition, actives largely listed as inhibitors; AID 900, 2007; 75,000 compounds, 0.03% hits;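 also: plate controls were vehicle for no effect and no substrate for full effect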
Starred values were filed as active, the others as inactive; i = inactive; u = inconclusive; x = not tested or not shown; [ ] = dose if it differs, or a comment. Unless noted, calls follow the shape of the dose curve; as a rule, active = well fitted curve in the direction sought with a large enough effect; inconclusive = small, poorly fitted or top-dose-only effect, or another doubt; inactive = no such curve, though single readings can be large; an effect the other way counts as inactive or inconclusive. Potency is read from the fitted curve at half-maximal effect.

SMILES	GBA activity	Casp7 inh	USP2a inh	Caspase-1 inhib
Cc1ccnc(NC(=O)c2cc(S(=O)(=O)N3CCCCC3)ccc2Cl)c1	>76.9	0.3%	21.8%	-0.4%
COc1ccc(C2C(C(=O)NCCN3CCOCC3)c3ccccc3C(=O)N2C2CCCCC2)cc1 (stereo not given)	13.9*	0.2%	21.7%	0.9%
COC(=O)[C@](C)(N)Cc1ccc(O)cc1	x	3.3%	-1.6%	-0.3%
Cc1ccc(-n2nc(C)c(C3C(C#N)=C(N)OC4=C3C(=O)CC(C)(C)C4)c2Cl)cc1 (stereo not given)	4.79*	2.4%	-6.7%	-0.2%
COc1ccc(C2C(C(=O)N3CCN(C)CC3)c3ccccc3C(=O)N2C2CCCCC2)cc1 (stereo not given)	x	0.6%	8.6%	2.7%
CC1CCN(c2nc(-c3ccncc3)nc3ccccc23)CC1	x	-0.9%	u	-2.4%
O=C(CN1CCCC1)Nc1ccc(NC(=O)Nc2ccccc2Cl)cc1	12.7*	-0.1%	15.5%	-0.3%
Nc1c(S(=O)(=O)O)cc(Nc2ccc(Nc3nc(Cl)nc(Nc4ccc(S(=O)(=O)O)cc4)n3)c(S(=O)(=O)O)c2)c2c1C(=O)c1ccccc1C2=O	x	-6.4%	7.94µM*	-6.4%
O=C(Nc1cccc(OC(=O)c2ccco2)c1)c1ccco1	>76.9	0.9%	-5.5%	2.7%
C[C@H]1[C@H](C)CC[C@]2(C(=O)O)CC[C@]3(C)C(=CC[C@@H]4[C@]5(C)C[C@H](O)[C@@H](O)[C@@](C)(CO)[C@@H]5[C@H](O)C[C@@]43C)[C@H]12	x	-3.8%[11.5 µM]	x	-0.7%[11.5 µM]
c1ccc2c(c1)CCC[C@H]2C1=NCCN1	x	1.2%	0.0%	0.5%
CCN1CCN(CC(O)COc2cccc(OC)c2)CC1 (stereo not given)	>76.9	-1.4%	-3.1%	2.0%
CCSc1nnc(NC(=O)c2ccc(C)o2)s1	>76.9	2.0%	-2.4%	0.1%
Cc1nc(N2CCc3ccccc3C2)[nH]c(=O)c1CCC(C)C	5.28*	-1.0%	2.2%	-3.5%
Cn1c(=O)n(CCc2ccccc2)c(=O)c2c1nc1n2CCCN1CCc1ccccc1	8.99*	-5.7%	-1.0%	-4.9%
Cc1ccc(NC(=O)c2ccc(NS(=O)(=O)c3c(C)noc3C)cc2)cc1C	10.9*	2.5%	7.3%	1.1%
COc1ccc2nc3c(cc2c1)Cc1ccccc1-3	x	-7.5%	x	-4.1%
Cc1[nH]n2c(=O)c3c(nc2c1-c1ccccc1)CCC3	9.49*	1.3%	-3.5%	-1.1%
Cc1onc(-c2ccccc2Cl)c1C(=O)Nc1ccc(F)c(F)c1	i	1.0%	0.3%	-1.1%
CC(C)(C)c1onc(OCP(=O)(O)O)c1C[C@@H](N)C(=O)O	x	-2.2%	2.6%	-2.8%
CCOC(=O)c1sc(N)c(C(=O)Nc2ccc(C)cc2C)c1C	x	-3.0%	x	-6.1%
CCOc1ccc(-c2cc(C(=O)N/N=C/c3ccc(O)c(OC)c3)[nH]n2)cc1	x	0.3%	x	0.3%
Cc1ccc(-c2nnc3n2N=C(c2ccccc2)CS3)cc1	x	0.4%	x	-2.5%
Cc1ccc(Cn2c(=N)n(CC(O)c3ccco3)c3ccccc32)cc1 (stereo not given)	10.2*	-0.6%	18.8%	-0.9%
O=C1CN2C(=Nc3ccc(Cl)cc3C2c2ccccc2)CN1 (stereo not given)	1.26*	-3.0%	3.3%	-1.7%
SMILES	GBA activity	Casp7 inh	USP2a inh	Caspase-1 inhib
O=C(Nc1ccccc1)c1ccc(Cc2nc3ccccc3[nH]2)cc1	x	-0.9%	x	-4.5%
CC1CCCCN1c1nc(-c2ccncc2)nc2ccccc12 (stereo not given)	i	-1.6%	10µM*	-0.8%
O=C1OC(Nc2nccs2)c2ccccc21 (stereo not given)	>76.9	1.2%	1.2%	-0.2%
CCCC(=O)N1CCN(c2ccc(NC(=O)c3cc4ccccc4o3)cc2Cl)CC1	4.22*	-2.8%	40.4%	-5.2%
COc1cccc(OCC(O)CN(CCO)Cc2ccccc2)c1 (stereo not given)	13.2*	-0.4%	11.4%	2.3%
O=S(=O)(Nc1ccc(N2CCCCC2)cc1)c1cccs1	>76.9	0.1%	7.7%	-0.2%
Cc1cc(C(=O)COC(=O)c2ccc3c(c2)OCO3)c(C)n1Cc1cccs1	14*	-2.5%	13.2%	-3.9%
C/C(CCN1CCCc2nc(C)c(C)cc21)=N\O[C@@H](C)c1cn([C@H](CO)Cc2ccccc2)nn1	x	-6.7%[11.5 µM]	x	-4.4%[11.5 µM]
CCCCC(=O)N(CCOC)c1nnc(-c2ccc(OC)cc2)s1	>76.9	-0.9%	2µM*	0.9%
COc1nc(-c2ccccc2)ccc1-c1noc(-c2ccccc2F)n1	3.75*	-0.8%	-4.7%	-1.0%
